Tb PGK inh: qHTS Assay to Find Inhibitors of Phosphoglycerate Kinase. Phosphoglycerate kinase, glycosomal (Trypanosoma brucei brucei), P07378. PGK/GAPDH coupled, Kinase-Glo luminescence, 60 min. Potency, µM (top dose mostly 57.5 µM), inactives show at the top dose activity change, negative = inhibition, actives largely listed as inhibitors. hit rate 0.043% among 380,000; also: % is scaled to controls: 0 for no effect and ±100 for the full control effect; nearly all actives have a fitted effect of over 60% in size
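Luminescent ATP detection (Kinase-Glo Plus) follows a 60-minute room-temperature incubation, with wells lacking PGK as controls. Buffer: 100 mM TEA (pH 7.6), 5 mM MgCl2, 0.01% Tween-20. Coupling enzyme GAPDH (100 nM final) supplies unstable 1,3-BPG in-well.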
FEN1 inh-1: qHTS Assay for the Inhibitors of Human Flap endonuclease 1 (FEN1) | P39748 | Recombinant FEN1 flap cleavage, fluorescence, 15 min | Potency, µM (titrated, usually from 114 µM), for the others: at the highest dose activity change, negative = inhibition, usual class: inhibitors | hit rate 0.35% among 390,000 | AID 588795, 2011; also: % is scaled to controls: 0 for no effect and ±100 for the full control effect; nearly all actives have a fitted effect of over 65% in size
Target sequence (P39748 whole entry, looked up): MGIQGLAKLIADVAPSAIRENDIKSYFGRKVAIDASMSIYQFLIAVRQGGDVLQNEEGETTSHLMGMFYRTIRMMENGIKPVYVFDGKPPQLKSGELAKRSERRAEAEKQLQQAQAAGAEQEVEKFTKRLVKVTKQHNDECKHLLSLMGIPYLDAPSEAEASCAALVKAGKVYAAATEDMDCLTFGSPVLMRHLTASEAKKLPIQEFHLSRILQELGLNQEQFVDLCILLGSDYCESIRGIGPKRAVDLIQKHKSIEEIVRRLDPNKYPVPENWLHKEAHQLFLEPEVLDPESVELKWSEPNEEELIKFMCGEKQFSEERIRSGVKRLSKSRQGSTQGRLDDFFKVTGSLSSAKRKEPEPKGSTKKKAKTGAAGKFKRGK
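Potency values derive from four-parameter Hill fits of normalized qHTS data. The reaction used 10 nM FEN1 preincubated 15 min at room temperature with compound, then 50 nM DNA substrate, read at 0 and 15 min.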
POLK inh: qHTS for Inhibitors of Polymerase Kappa; purified Pol kappa, fluorescent DNA synthesis assay, 10 min; Potency, µM (doses to about 107 µM), without a hit: at the highest dose activity, negative = inhibition, hits mostly inhibitors; AID 588579, 2011; hit rate 0.53% among 400,000; also: % is scaled to controls: 0 for no effect and ±100 for the full control effect
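Activity was followed as the change in fluorescence between reads at 0 and 10 min after starting the reaction with 50 nM substrate. Beforehand, 10 nM polymerase had been preincubated with compound for 15 min at room temperature.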
POLI inh: qHTS for Inhibitors of Polymerase Iota. AID 588590, 2011. hit rate 1% among 390,000. Potency, µM (doses to about 115 µM), for inactives: at the highest dose activity, negative = inhibition, actives largely listed as inhibitors. DNA polymerase iota (Homo sapiens), Q9UNA4. Pol iota fluorescent replication assay, 10 min
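Fluorescent replication assay read twice, at 0 min and 10 min after adding 50 nM (final) substrate. Enzyme (10 nM) and compounds were first incubated 15 min at room temperature; enzyme-free buffer wells were negative controls.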
Pol beta inh: qHTS Assay for Inhibitors of DNA Polymerase Beta. P06746. Pol beta primer extension/strand displacement, fluorescence kinetic. Potency, µM (highest dose often 114 µM), inactives show at the highest dose activity change, negative = inhibition, most hits filed as inhibitors. hit rate 1.3% among 340,000. AID 485314, 2010; also: % is scaled to controls: 0 for no effect and ±100 for the full control effect
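Kinetic readout of DNA synthesis with strand displacement by Pol beta. Compound and 10 nM enzyme sit 15 min at room temperature; 50 nM substrate starts the reaction, read immediately and at 10 min.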
POLH inh: qHTS for Inhibitors of Polymerase Eta. DNA polymerase eta (Homo sapiens), Q9Y253. recombinant Pol eta, fluorescent DNA replication assay. Potency, µM (titrated, usually from 114 µM), for the others: at the top dose activity change, negative = inhibition, actives largely listed as inhibitors. hit rate 1.2% among 390,000. AID 588591, 2011; also: % is scaled to controls: 0 for no effect and ±100 for the full control effect
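Pol eta (10 nM) was preincubated with compounds for 15 min at room temperature, after which fluorescent replication substrate (50 nM final) was added to start the reaction. Fluorescence was read kinetically at 0 and 10 min.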
FEN1 inh-2: qHTS Assay for the Inhibitors of FEN1: Confirmatory Assay for Cherry-picked Compounds. shares compounds with FEN1 inh-1. FEN1 flap cleavage, TAMRA/BHQ2 fluorogenic DNA substrate. Potency, µM, actives largely listed as inhibitors. hit rate 79% among 880; also: nearly all actives have a fitted effect of over 60% in size
* = called active by the depositor; i = inactive; ? = inconclusive; / = no result shown; [ ] = remark or other dose. Hits are enriched below; roughly 2.4% of the tested compounds scored in any of these assays. Calls follow the shape of the dose curve; as a rule, active = well fitted curve in the direction sought with a large enough effect; inconclusive = small, poorly fitted or top-dose-only effect, or another doubt; inactive = no such curve, though single readings can be large; an effect the other way counts as inactive or inconclusive. Potency is read from the fitted curve at half-maximal effect.

SMILES | Tb PGK inh | FEN1 inh-1 | POLK inh | POLI inh | Pol beta inh | POLH inh | FEN1 inh-2
O=C(CSc1nc(-c2ccccc2)[nH]c1-c1ccccc1)Nc1ccc2c(c1)OCO2 | -1% | -10% | -5% | -2% | 4% | -19% | /
CCOC(=O)C1Cc2cc3c(cc2C1=O)CC(C(=O)OCC)C3=O (stereo unspecified) | / | / | / | / | 1% | / | /
COc1ccc(-c2nc3oc4cc(OC)ccc4c(=O)c3c(=O)n2Cc2ccco2)cc1 | 2% | ? | 1% | 0% | -16% | ? | /
COc1cc(/C=C2\SC(=S)N(NC(=O)c3ccncc3)C2=O)ccc1O | -14% | ? | -29% | 22µM* | -6% | ? | 76*
Cc1ccc(-c2cc(C(=O)Nc3ccc(S(=O)(=O)Nc4ncccn4)cc3)[nH]n2)c(O)c1C | -17% | ? | -31% | ? | ? | 45µM* | ?
COc1ccc(CNc2ncnc3nc[nH]c23)cc1OC | / | 0% | 16% | 4% | / | / | /
Cc1cc(C)c2nc3nc(C)c(C)cc3c(N)c2c1 | 3% | 45µM* | ? | 32µM* | 16µM* | -20% | 24*
CCOc1cc(/C=C2\SC(=S)N(NC(=O)c3cccnc3)C2=O)ccc1O | -17% | ? | -31% | 28µM* | ? | ? | 85*
COc1ccc(OC)c(N(CC(=O)NCCSCc2ccco2)S(=O)(=O)c2ccccc2)c1 | i | 8% | -12% | 16% | -18% | -10% | /
COc1ccc(-c2nc(CSc3nnc(C)n4c3cc3sccc34)c(C)o2)cc1 | 4% | 8% | -8% | 0% | 7% | -8% | /
N#Cc1c(-c2ccccc2)nc(SCC(=O)Nc2ccccc2)[nH]c1=O | 17% | 8% | -4% | 7% | -21% | 2% | /
CCOC(=O)Cc1csc(SC(C)C(=O)NC2CCCCC2C)n1 (stereo unspecified) | i | 12% | -3% | 14% | / | -4% | /
O=C(Nc1ccccc1C(=O)NC1CC1)c1ccc([N+](=O)[O-])o1 | -17% | -14% | -35% | 50µM* | / | 32µM* | ?
CCC(Sc1nc(-c2ccccc2)c(C#N)c(=O)[nH]1)C(=O)Nc1nnc(C)s1 (stereo unspecified) | -1% | ? | -21% | ? | 1% | 6% | 48*
COc1ccc(NC(=O)CSc2nc(N)c(NC(=O)c3ccccc3F)c(=O)[nH]2)cc1 | i | 0% | -12% | 11% | 37% | -7% | /
CCCC(=O)NC1CC(=O)N(c2ccc3c(c2)OCCO3)C1 (stereo unspecified) | 0% | -1% | -3%[60.1 µM] | 9% | ? | -6% | /
O=C(/C=C/c1ccc(C(F)(F)F)cc1)OC(C(=O)NC1CC1)c1ccccc1 (stereo unspecified) | / | 16% | -15% | -20% | / | / | /
CCc1ccc(-c2[nH]c3c(c2-c2sc(C)c(C(=O)OC)c2O)c(=O)n(C)c(=O)n3C)cc1 | / | 1% | -8% | 7% | 44% | / | /
COc1ccc(NC(=O)c2ccco2)cc1NC(=O)c1cccc(C)c1OC | -5% | ? | -12% | -7% | -14% | -24% | /
COc1ccc(N)c2c1C(=O)c1ccccc1C2=O | -18% | ? | ? | ? | ? | -20% | 76*
COc1cc(/C=C(\C#N)C(=O)Nc2cccc(C(=O)O)c2)ccc1OCc1ccc(C)cc1 | -5% | -21% | -11% | 63% | ? | -18% | /
CCCCCCCOc1ccc(CC(=O)NO)cc1 | / | -1% | 3% | 15% | / | / | /
CC1=[N+](C)c2c(ccc3cccnc23)C1(C)C | -7% | 45µM* | -11% | 53% | 25µM* | -12% | 43*
CC(OC(=O)c1ccc([N+](=O)[O-])o1)C(=O)NC1CCCCC1C (stereo unspecified) | -4% | 13µM* | -16% | -6% | / | ? | 6*
CCCN(CCC)S(=O)(=O)c1ccc(NC(=O)COc2ccccc2)cc1 | -4% | ? | 0% | 8% | ? | -10% | /
SMILES | Tb PGK inh | FEN1 inh-1 | POLK inh | POLI inh | Pol beta inh | POLH inh | FEN1 inh-2
O=C(CSc1nc(-c2ccccc2)nc2ccc(F)cc12)Nc1ccc(C(=O)O)cc1 | -20% | ? | -14% | -6% | -10% | ? | 60*
CC1(C)C=Cc2c(ccc3c2OC[C@H](c2ccc(O)cc2O)C3)O1 | 1% | -11% | -4% | 6% | / | -13% | /
O=C(COC(=O)c1ccc([N+](=O)[O-])s1)Nc1ccccc1 | -4% | -18% | -3% | 89µM* | 6.3µM* | ? | 21*
Cc1ccccc1/C=N/Nc1nc2ccccc2c(=O)n1O | 0% | 40µM* | -2% | 15% | -28% | ? | 43*
COc1ccc(/C=N/NC(=O)CCN2CCN(c3ccccc3)CC2)c(OC)c1OC | 2% | 5% | -2% | 4% | 2% | -12% | /
CCCCn1c(N)c(N(CCOC)C(=O)c2cc(-c3ccc(OC)c(OC)c3)nc3ccccc23)c(=O)[nH]c1=O | -2% | -9% | -16% | 27% | / | -11% | /
O=C(CN1CCCc2ccccc21)NC(=O)NCc1ccco1 | -10% | 0% | -22% | 3% | 7% | 1% | /
N#C/C(C(=O)N1CCCCC1)=C1\Nc2ccccc2S1 | -3% | -11% | -28% | 9% | 28% | -11% | /
Cc1nonc1C(=O)N/N=C/c1ccc(O)c(O)c1 | ? | 2% | -7% | -11% | -16% | -20% | /
N/C(=N\OC(=O)c1ccc(F)cc1)c1nonc1N | -16% | 27% | 0% | 1% | 39% | -13% | /
CN1CCc2c(sc(NC(=O)CSc3ccc(F)cc3)c2-c2nc3ccccc3s2)C1 | i | -20% | -17% | 53% | 33% | -2% | /
Cc1ccc(Cl)cc1N(C)C(=O)c1sc2nc3n(c(=O)c2c1C)CCCC3 | i | 0% | -9% | -3% | 2% | -18% | /
Cc1ccc(-n2c(O)c(C=NC3CCS(=O)(=O)C3)c3ccccc3c2=O)cc1C (stereo unspecified) | -8%[11.5 µM] | 0% | -9% | -5% | 0% | 6% | /
CC1CCCC(C)N1C(=O)COC(=O)c1ccc([N+](=O)[O-])o1 (stereo unspecified) | -1% | ? | -13% | 50µM* | / | 50µM* | 15*
Cc1cccc2nc(-c3cccc(NC(=O)c4ccc(Cl)cc4)c3)cn12 | -5% | ? | -5% | ? | 1% | 2% | 60*
